Measurements taken from PMC5540273 (PLoS ONE, 2017).

Legend:
Conditions in all cases: concentration: 1 μM,replicates: in singlicate; n = 1
PIP5K1A = test system: PIP5K1A
PIP5K1C = test system: PIP5K1C
PIP5K2B = test system: PIP5K2B
PIP5K2C = test system: T1, PIP5K2C
T1 construct: gene PIP4K2C

PKAC-alpha = test system: T2, PKAC-alpha
T2 construct: gene PRKACA

PKAC-beta = test system: T3, PKAC-beta
T3 construct: gene PRKACB

PKMYT1 = test system: PKMYT1
PKN1 = test system: PKN1
PKN2 = test system: PKN2
PLK1 = test system: PLK1
PLK2 = test system: PLK2
PLK3 = test system: PLK3
PLK4 = test system: PLK4
PRKCD = test system: PRKCD
PRKCE = test system: PRKCE
PRKCH = test system: PRKCH
PRKCI = test system: PRKCI
PRKCQ = test system: PRKCQ
PRKD1 = test system: PRKD1
PRKD2 = test system: PRKD2
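Note: KINOMEscan kinase panel screen.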

Row | SMILES | %Inh (PIP5K1A) [%] | %Inh (PIP5K1C) [%] | %Inh (PIP5K2B) [%] | %Inh (PIP5K2C) [%] | %Inh (PKAC-alpha) [%] | %Inh (PKAC-beta) [%] | %Inh (PKMYT1) [%] | %Inh (PKN1) [%] | %Inh (PKN2) [%] | %Inh (PLK1) [%] | %Inh (PLK2) [%] | %Inh (PLK3) [%] | %Inh (PLK4) [%] | %Inh (PRKCD) [%] | %Inh (PRKCE) [%] | %Inh (PRKCH) [%] | %Inh (PRKCI) [%] | %Inh (PRKCQ) [%] | %Inh (PRKD1) [%] | %Inh (PRKD2) [%]
1 | Cl.Oc1cc(-c2nc(-c3ccccc3)[nH]c2-c2ccncc2)ccc1Cl [SB-386023] | 30 | 0 | 16 | 0 | 5 | 1 | 0 | 0 | 33 | 1 | 33 | 12 | 17 | 0 | 13 | 1 | 0 | 8 | 0 | 2
2 | CN(C)CCOc1ccc(-c2cc(-c3c[nH]nc3-c3ccccn3)ccn2)cc1 [GW835314] | 0 | 16 | 26 | 8 | 10 | 0 | 0 | 100 | 3 | 42 | 21 | 0 | 2 | 23 | 11 | 8 | 14 | 100 | 89 | 96.1
3 | Cc1cc2cn[nH]c2cc1-c1cccc2c(N)c(C(N)=O)nnc12 | 16 | 0 | 0 | 10 | 1 | 0 | 0 | 0 | 0 | 15 | 5 | 0 | 51 | 5 | 4 | 7 | 23 | 21 | 86 | 89
4 | Cl.Cl.Nc1nc(-c2ccc3c(N)n[nH]c3c2)cc(N2CCCC(NC(=O)c3ccccc3)C2)n1 (stereo not drawn) [GSK2286775] | 56 | 55 | 38 | 25 | 0 | 0 | 5 | 41 | 0 | 0 | 0 | 1 | 16 | 0 | 10 | 0 | 24 | 18 | 0 | 0
5 | COc1ccc(C[C@@H](CN)NC(=O)c2cc(Br)c(-c3ccnc4[nH]ccc34)s2)cc1.Cl.Cl [GSK1389063] | 46 | 30 | 64 | 59 | 99.7 | 99.7 | 0 | 95.8 | 90 | 0 | 27 | 27 | 34 | 99.8 | 98.2 | 99.4 | 56 | 92.4 | 83 | 85
6 | CCN(CC)CCOc1ccc(Nc2ncc3cc(-c4c(Cl)cccc4Cl)c(=O)n(C)c3n2)cc1 [SB-601273] | 72 | 82 | 16 | 90.7 | 26 | 0 | 98.6 | 57 | 6 | 26 | 27 | 52 | 30 | 0 | 22 | 0 | 26 | 27 | 93.3 | 93.6
7 | O=C(NCCNc1ccnc(NCc2ccc(F)cc2)n1)c1cc2ccccc2s1 [GSK1379944] | 0 | 100 | 20 | 12 | 7 | 14 | 74 | 0 | 0 | 0 | 0 | 0 | 74 | 0 | 86 | 22 | 8 | 39 | 0 | 70
8 | NC(=O)c1cc(-c2ccccc2)cc2c(C3CCNCC3)c[nH]c12 [GSK301362] | 0 | 33 | 14 | 75 | 0 | 11 | 17 | 50 | 0 | 10 | 34 | 0 | 0 | 40 | 46 | 71 | 35 | 64 | 37 | 2
9 | Cl.Cl.NC[C@H](CC1CCCCC1)NC(=O)c1cc(Br)c(-c2ccnc3[nH]ccc23)s1 [GSK1581427] | 63 | 35 | 89 | 36 | 99.5 | 99.6 | 0 | 31 | 82 | 0 | 0 | 0 | 15 | 99.5 | 96.6 | 97.7 | 0 | 90.2 | 64 | 67
